Reference: PubChem BioAssay AID504840 (Johns Hopkins Ion Channel Center, 2011)
About 890 (59%) of roughly 1,500 compounds were called active.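 How the source made its calls: active means inhibition of the choline-evoked signal at any tested dose together with a fitted dose-response curve; inactive means no inhibition at any dose or no curve.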 So high a share suggests a set chosen from earlier hits. A selection follows. Results with a measured potency or affinity are listed apart.

These compounds were tested against High affinity choline transporter 1 (Homo sapiens) (UniProt Q9GZV3) (assay: human choline transporter blockers, potency – cell-based, 5-point CRC, membrane potential dye, dose response (AID 504840)). Settings: HEK293-CHT, choline-induced depolarization, CHT with LV-to-AA double alanine mutation; series mostly up to 37 µM.
Sequence of High affinity choline transporter 1 (Homo sapiens) (Q9GZV3 whole entry, looked up): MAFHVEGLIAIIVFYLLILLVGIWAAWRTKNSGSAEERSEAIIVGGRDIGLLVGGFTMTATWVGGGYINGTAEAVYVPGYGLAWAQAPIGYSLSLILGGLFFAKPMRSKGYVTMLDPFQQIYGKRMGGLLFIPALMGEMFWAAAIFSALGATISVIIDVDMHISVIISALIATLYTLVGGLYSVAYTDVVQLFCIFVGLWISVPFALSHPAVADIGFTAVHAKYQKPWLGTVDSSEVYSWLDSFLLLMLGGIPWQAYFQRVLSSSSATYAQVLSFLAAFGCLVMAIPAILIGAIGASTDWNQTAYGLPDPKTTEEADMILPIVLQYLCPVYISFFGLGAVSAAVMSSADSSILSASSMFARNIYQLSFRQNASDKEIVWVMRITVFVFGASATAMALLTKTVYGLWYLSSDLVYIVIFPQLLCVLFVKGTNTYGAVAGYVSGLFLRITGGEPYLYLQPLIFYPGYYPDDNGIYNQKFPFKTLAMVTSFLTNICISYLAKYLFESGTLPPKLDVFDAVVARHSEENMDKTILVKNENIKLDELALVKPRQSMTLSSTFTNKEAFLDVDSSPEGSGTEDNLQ

outcome, inactive:
CCCCCNC(=O)c1ccc2c(=O)[nH]c3c(C(=O)NCC4CCCO4)sc(=S)n3c2c1 (configuration not stated)
CCOc1cc2[nH]c(=S)n(C(C)C)c(=O)c2cc1OCC
CCOCCCn1c(=S)[nH]c2cc(C(=O)N3CCN(C4CCCCC4)CC3)ccc2c1=O
O=C(N/N=C/c1cn[nH]c1-c1ccc(Cl)cc1)c1ccc([N+](=O)[O-])cc1
CCOC(=O)C(C)Sc1nnc(NC(=O)c2cccc([N+](=O)[O-])c2C)s1 (configuration not stated)
Cc1ccc(C(=O)NCC(=O)OCC(=O)Nc2ccccc2C#N)s1
Cc1c(NC(=O)/C=C/c2cn(-c3ccccc3)nc2-c2ccccc2)c(=O)n(-c2ccccc2)n1C
COc1ccccc1C(=O)NC(C)c1cccc2ccccc12 (configuration not stated)
Cc1cccc(N2CCN(C(=O)COc3cc(=O)n(C)c4ccccc34)CC2)c1C
CN(C)CCNC(=O)C(=O)NCC(c1ccc2c(c1)OCO2)N1CCN(c2ccc(F)cc2)CC1 (configuration not stated)
O=S(=O)(Nc1nc2ccccc2s1)c1ccc(Cl)nc1
O=C(NC1CCCCC1)N(Cc1ccccc1)Cc1ccco1
CCN(Cc1ccccc1)S(=O)(=O)c1cc(C(=O)O)ccc1OC
CCc1ccc(OCc2n[nH]c(=S)n2Cc2ccccc2)cc1
O=C(NNC1=C(C(=O)C(F)(F)F)CCC1)c1ccc(Cl)cc1
CCc1ccc2c(c1)C1(NN=C(c3ccc(C)cc3)S1)C(=O)N2 (configuration not stated)
CCc1ccc2c(c1)C1(NN=C(c3ccccc3)S1)C(=O)N2 (configuration not stated)
Cc1oc2c(F)c(F)c(F)c(F)c2c1S(=O)(=O)Nc1cccc(C(F)(F)F)c1
CC(/C=C1\SC(=S)N(C(C(=O)O)c2ccccc2)C1=O)=C\c1ccccc1 (configuration not stated)
Cc1noc(NS(=O)(=O)c2ccc(NC(=O)c3oc4ccc(Cl)cc4c3C)cc2)c1C
Nc1c(C(=O)NCCN2CCOCC2)c2nc3ccccc3nc2n1CCc1ccccc1F
O=C(Nc1cccc(C(F)(F)F)c1)C1CCN(S(=O)(=O)c2cccnc2)CC1
O=C(CSc1ccc2ccccc2c1)Nc1ccncc1
CCc1nnc(NC(=O)CSc2ncc(-c3ccccc3)n2C)s1
O=C(NNC(=S)Nc1ccc(Br)cc1)c1ccccc1Br
COc1ccc(Br)cc1C(=O)NC(=S)Nc1ccc(Cl)c(C(=O)O)c1
CC(Oc1ccc(Cl)cc1)C(=O)NNC(=S)NC(=O)c1ccco1 (configuration not stated)
CCCc1cc(=O)[nH]c(SCc2nc3ccccc3s2)n1
O=C(CCc1ccccc1)c1c(O)cc(O)cc1O
COc1ccccc1-c1coc2cc(O)cc(O)c2c1=O
O=C(Nc1ccccc1Cl)c1ccc(S(=O)(=O)NCC2CCCO2)cc1 (configuration not stated)
Cc1cc(S(=O)(=O)NCc2ccncc2)c(C)cc1Br
COc1ccc(-n2cnnc2SCC(=O)Nc2cc(S(=O)(=O)N3CCCCC3)ccc2C)cc1
Cc1ccccc1CNS(=O)(=O)c1ccc2c(c1)OCCO2
CCC1CCCCN1CCCNC(=O)c1ccc(N2CCOCC2)c(NS(=O)(=O)c2ccc(OC)cc2)c1 (configuration not stated)
Cc1ccc(Oc2ccc(S(=O)(=O)NCC(C)(C)N3CCOCC3)cc2)cc1
CCOC(=O)c1ccc(NS(=O)(=O)c2ccc3c(c2)NC(=O)CCS3)cc1
Cc1ccccc1C(=O)NNC(=S)NC(=O)COc1ccccc1
Cc1ccc(C)c(NCC(=O)NNC(=S)Nc2ccccc2)c1
Cc1cccc(C(=O)NC(=S)NNC(=O)c2cccs2)c1
Cc1ccccc1C(=O)NNC(=S)NC(=O)c1ccc(Cl)cc1Cl
Cc1cccc(C(=O)NNC(=S)NC(=O)c2cccs2)c1
O=C(O)CC(NC(=O)c1sc2ccccc2c1Cl)c1ccc(OC2CCCC2)cc1 (configuration not stated)
CC(O)c1cccc(NC(=O)CC(c2ccccc2)c2ccccc2)c1 (configuration not stated)
O=C(CC(c1ccccc1)c1ccccc1)Nc1ccncc1
CC1CCCN(CCCNC(=O)c2ccc3c(c2)N(Cc2ccccc2F)C(=O)c2ccccc2S3(=O)=O)C1 (configuration not stated)
O=C(O)c1ccc2c(c1)N(Cc1ccc(F)cc1)C(=O)c1ccccc1S2
Cc1ccc(C(=O)N/C(=C\C=C\c2ccccc2)C(=O)NCc2ccco2)cc1
CC(C)c1ccc(C(C)NC(=O)C2CCCC2)cc1 (configuration not stated)
O=C(NNC(=S)NC(=O)c1sc2ccccc2c1Cl)c1ccc(Cl)cc1
COc1ccccc1C(=O)NC(=S)NNC(=O)c1sc2ccccc2c1Cl
CCCOc1ccc(C(=O)NC(=S)NNC(=O)c2c(-c3ccccc3)noc2C)cc1
Cc1onc(-c2ccccc2)c1C(=O)NNC(=S)NC(=O)c1ccc(Br)cc1
CCn1c(=O)n(CC)c2cc(S(=O)(=O)N3CCc4ccccc43)ccc21
O=C(NNS(=O)(=O)c1ccccc1[N+](=O)[O-])c1cc2ccccc2cc1O
C=CCN(CC=C)S(=O)(=O)c1ccc2nc(NC(=O)C3CCCO3)sc2c1 (configuration not stated)
CCOC(=O)c1sc(NC(=O)CSc2nc3c(c(=O)n2-c2ccc(C)cc2)SCC3)c(C(=O)OCC)c1C
CC(OC(=O)CCN1C(=O)c2cccc([N+](=O)[O-])c2C1=O)C(=O)Nc1cc(Cl)cc(Cl)c1 (configuration not stated)
CCc1c(C2(O)CCCCC2)[nH]c2cc(C(F)(F)F)ccc12
Cc1cc(NS(=O)(=O)c2ccc(NC(=O)/C=C/c3c(F)cccc3Cl)cc2)nc(C)n1
Cc1cc(C)cc(NC(=O)c2ccc(N3C(=O)C4CCCCC4C3=O)cc2)c1 (configuration not stated)
Cc1ccc(NC(=O)c2ccc(Cn3cc([N+](=O)[O-])cn3)cc2)c(C)c1
CN(Cc1ccccc1)CC(O)COc1ccc(CNCc2cc3ccccc3s2)cc1 (configuration not stated)
O=C(O)CC(Cc1ccc(Cl)cc1)C(=O)Nc1cc(Cl)ccc1Cl (configuration not stated)
Cc1cc(NCCCn2ccnc2)n2ncc(-c3ccc(Cl)cc3)c2n1
Cc1ccc(C(=O)NCC(=O)N2CCC(Cc3ccccc3)CC2)cc1
C=CCNC(=O)c1ccc(C2SCC(=O)N2Cc2ccccc2)cc1 (configuration not stated)
CCOC(=O)C1(CCOC)CCN(Cc2ccc(C(=O)OC)cc2)CC1
CC(C)CNS(=O)(=O)c1ccc(CCC(=O)N2CCN(Cc3ccc4c(c3)OCO4)CC2)cc1
COc1ccc2c(c1)-c1c(ssc1=S)C(C)(C)N2
CC(C)OC(=O)CN1CCN(S(=O)(=O)c2cc(Cl)ccc2Cl)CC1
CC(=O)c1ccc(S(=O)(=O)N(C)C(C)CCc2ccco2)cc1 (configuration not stated)
Cc1ccc(C(C)NC(=S)NCc2ccc(F)cc2)cc1C (configuration not stated)
COc1cccc(NC(=S)N(Cc2ccc(C(=O)O)cc2)Cc2ccc(OC)c(OC)c2)c1
CCN(CC)CCCN(C(=O)c1ccco1)c1nc(-c2ccc(Cl)cc2)cs1
CCCCNC(=O)c1onc(CSc2ccc(C(C)C)cc2)c1C(=O)O
O=C1c2ccccc2-c2cccnc21
O=[N+]([O-])c1ccc(Nc2ccccc2O)c2nonc12
Cc1ccc2nc(Nc3ccccc3)cc(C)c2c1
CCc1ccc(N/C(=N/c2nc(C)cc(C)n2)NC(C)=O)cc1
CCSc1nnc2n1C(C)(C)Cc1ccccc1-2
CCOc1ccc(OCc2ccc(C(=O)N3CCCC3)o2)cc1
COc1ccc(C2SCC(=O)N2CCc2ccc(OC)c(OC)c2)cc1 (configuration not stated)
COc1ccc(C2CC(c3ccc(Br)cc3)=NN2C(=O)CN2CCCC2)cc1 (configuration not stated)
CC(=O)N1c2ccc(S(=O)(=O)NCc3ccccc3Cl)cc2CC1C (configuration not stated)
CCOC(=O)N1CCN(C(=O)c2ccc3nc(N4CCC(C)CC4)sc3c2)CC1
CCOC(=O)c1oc2nc(C(C)C)c3c(c2c1N)CCC3
CCCc1nc2oc(C(=O)OCC)c(N)c2c2c1COC(C)(C)C2
Cc1ccc(CNc2ncc(-c3ccccc3)n2C)o1
OCCn1nc(-c2ccccc2)cc1-c1ccccc1
Cn1c(SCC(=O)N2CCN(c3ccccc3)CC2)nnc1-c1ccccc1
CS(=O)(=O)Nc1ccccc1C(=O)NCCSc1ccccc1
COc1ccc(C(=O)C2CCCN(C(=O)C3=CCCC3)C2)c(C)c1 (configuration not stated)
COc1ccc(NC(=O)N2CCC(n3cnc4ccccc43)CC2)cc1
COc1ccc(C(=O)C2CCCN(C(=O)c3noc4c3CCCC4)C2)cc1F (configuration not stated)
CCC1CCCCN1CCCNC(=O)c1ccc2c(c1)c(C)c(C)n2C (configuration not stated)
CCN(CC)C(=O)c1ccc(COc2ccccc2Br)o1
O=C(Nc1cccnc1)c1ccc(COc2ccccc2Cl)o1
Cc1ccc(S(=O)(=O)NC(=O)COc2cc(C)ccc2C(C)C)cc1
Cc1ccc(S(=O)(=O)CC(O)COc2ccc(F)cc2Cl)cc1 (configuration not stated)
CCN(CC)S(=O)(=O)c1ccc(OC)c(NC(=S)Nc2ccc(C)c(C)c2)c1
Cc1ccc(S(=O)(=O)N2CCC(=O)N(CCOCc3ccc(F)cc3)CC2)cc1
Cc1ccc(C)c(S(=O)(=O)C(C#N)c2nc3ccccc3nc2N2CC(C)OC(C)C2)c1 (configuration not stated)
Cc1ccc(-c2nnc(N3CCCCC3)c3ccccc23)cc1S(=O)(=O)N1CCN(C)CC1
COc1cc(OC)cc(C(=O)NC(=S)NNC(=O)[C@H]2C[C@@H]2c2ccccc2)c1
CS(=O)(=O)c1ncc(Cl)c(C(=O)Nc2ccc(N3CCOCC3)cc2)n1
CS(=O)(=O)c1ncc(Cl)c(C(=O)Nc2ccc(OC(F)F)cc2)n1
